From PubChem BioAssay (Tox21)
“And” between values parts separate entries of the source, which are not always exact repeats. Identical values can stand only once. Inconclusive results are not listed. Entries that show only a call come without a potency. A structure can be active in one record and inactive in another. The source made the active and inactive calls. Unless noted, calls come from the whole dose curve; as a rule, active = well fitted curve in the direction sought with a large enough effect in the repeat runs; inconclusive = weak or mixed curves; inactive = no such curve, though single readings can be large; an effect the other way counts as inactive or inconclusive.

Key:
[1] = qHTS assay to identify aromatase inhibitors - cell viability counter screen (AID 743084);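 note: cells stimulated with testosterone during compound exposure; nearly all actives have a fitted effect of over 55% in size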; note: potency is the fitted concentration of half-maximal effect
[2] = molecular target: Aryl hydrocarbon receptor (Homo sapiens) (UniProt P35869); test: qHTS assay to identify small molecule that activate the aryl hydrocarbon receptor (AhR) signaling pathway (AID 743085); note: nearly all actives have a fitted effect of over 15% in size; note: potency is the fitted concentration of half-maximal effect;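 for activation: HG2L7.5c1 human HepG2 liver cells with stably integrated DRE-driven firefly reporter; series mostly up to about 70 µM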
How it was run: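 Cell line HG2L7.5c1 (human hepatoma, 20× DRE-luc). Plated, 5 h 37C, compound/DMSO added, 24 h 37C. CellTiter-Fluor 30 min 37C → fluorescence; then ONE-Glo 30 min RT → luminescence.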

[3] = qHTS assay to identify small molecule that activate the aryl hydrocarbon receptor (AhR) signaling pathway - cell viability counter screen (AID 743086); note: nearly all actives have a fitted effect of over 45% in size; note: potency is the fitted concentration of half-maximal effect
How it was run: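 HepG2-AhR-luc (HG2L7.5c1) cells, 4000/well, treated 24 h at 37 C with compound; viability measured as CellTiter-Fluor fluorescence after 30 min in the same wells as the luciferase read.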

[4] = molecular target: Peroxisome proliferator-activated receptor gamma (Homo sapiens) (UniProt P37231); test: qHTS assay to identify small molecule agonists of the peroxisome proliferator-activated receptor gamma (PPARg) signaling pathway (AID 743094; active = well fitted activation curve with a large enough effect in the signal ratio in the repeat runs, not every such curve was filed as active; the % refers to the signal ratio)
How it was run: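 Agonism was assessed in a beta-lactamase reporter system, HEK293H cells with a stably integrated UAS-bla construct under PPARg control; the 17 h treatment at 37C preceded a 1 h room-temperature FRET substrate read.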

[5] = qHTS assay to identify small molecule antagonists of the peroxisome proliferator-activated receptor gamma (PPARg) signaling pathway - cell viability counter screen (AID 743194); note: nearly all actives have a fitted effect of over 55% in size
How it was run: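 Cytotoxicity counter screen in PPARg-bla HEK293H cells, same wells as reporter assay. Compounds plus 50 nM rosiglitazone (final) for 17 h at 37 C, then viability read by CellTiter-Glo luminescence.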

[6] = qHTS assay for small molecule agonists of the antioxidant response element (ARE) signaling pathway - cell viability counter screen (AID 743203; calls by dose curve; note: nearly all actives have a fitted effect of over 55% in size)
How it was run: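 ATP content via CellTiter-Glo luminescence served as the viability measure. Cells: ARE-bla HepG2, 2,000 per well. Exposure: 16 hrs, 37C/5% CO2.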

[7] = qHTS assay for small molecule activators of the heat shock response signaling pathway - cell viability counter screen (AID 743209); note: nearly all actives have a fitted effect of over 50% in size
How it was run: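 Compounds dissolved in DMSO were added to overnight-plated HSE-bla HeLa cells and left 5 h at 37 C. Cell viability was quantified by luminescence using CellTiter-Glo.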

[8] = qHTS assay for small molecule activators of the heat shock response signaling pathway (AID 743210; active = well fitted activation curve with a large enough effect in the signal ratio in the repeat runs, with a control signal flat, not every such curve was filed as active; the % refers to the signal ratio;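 note: HeLa cells with beta-lactamase reporter driven by heat shock elements; series mostly up to about 63 µM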)
How it was run: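 Beta-lactamase reporter read-out: FRET substrate fluorescence after 2.5 h at RT, following 5 h compound treatment at 37 C of HeLa cells carrying HSE-driven bla reporter; quantitative HTS format.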

[9] = qHTS assay to identify small molecule agonists of the peroxisome proliferator-activated receptor delta (PPARd) signaling pathway - cell viability counter screen (AID 743211); note: nearly all actives have a fitted effect of over 55% in size; note: potency is the fitted concentration of half-maximal effect
How it was run: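 HEK293H PPARd-bla, 3000 cells/well; 5 h preincubation 37C/5% CO2; cpd in DMSO, 17 h 37C; B/G FRET substrate 2 h RT; CellTiter-Glo 30 min RT, luminescence.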

[10] = molecular target: Peroxisome proliferator-activated receptor delta (Homo sapiens) (UniProt Q03181); test: qHTS assay to identify small molecule agonists of the peroxisome proliferator-activated receptor delta (PPARd) signaling pathway (AID 743212; calls by dose curve)
How it was run: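 Read-out: beta-lactamase FRET fluorescence after 2 h room-temperature incubation with LiveBLAzer B/G substrate. Cells were HEK293H carrying a UAS-bla reporter for PPARd, treated at 37 C with DMSO-dissolved compounds.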

[11] = qHTS assay to identify small molecule antagonists of the peroxisome proliferator-activated receptor delta (PPARd) signaling pathway - cell viability counter screen (AID 743213); note: nearly all actives have a fitted effect of over 50% in size; note: potency is the fitted concentration of half-maximal effect
How it was run: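 Same-well viability: cells pre-incubated 5 h, dosed with compound plus 300 nM L165041, kept 17 h at 37 C, FRET substrate 2 h RT, then CellTiter-Glo 30 min RT and luminescence.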

[12] = molecular target: Peroxisome proliferator-activated receptor delta (Homo sapiens) (UniProt Q03181); test: qHTS assay to identify small molecule antagonists of the peroxisome proliferator-activated receptor delta (PPARd) signaling pathway (AID 743215; active = well fitted inhibition curve with a large enough effect in the signal ratio in the repeat runs, not every such curve was filed as active; the % refers to the signal ratio;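 note: cells stimulated with agonist L165041 at 300 nM final during compound exposure; series mostly up to about 62 µM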)
How it was run: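 Here, a reporter line (HEK293H, beta-lactamase under a UAS) measures PPARd signaling. Compounds are tested against agonist L165041 at 300 nM final concentration over 17 h at 37 C, with fluorescence read after substrate.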

[13] = molecular target: Bile acid receptor (Homo sapiens) (UniProt Q96RI1); test: qHTS assay to identify small molecule antagonists of the farnesoid-X-receptor (FXR) signaling pathway (AID 743217; active = well fitted inhibition curve with a large enough effect in the signal ratio in the repeat runs, not every such curve was filed as active; the % refers to the signal ratio)
How it was run: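 Test compounds are pin-transferred onto FXR-bla HEK 293T cells, then chenodeoxycholic acid is added at 50 uM final. After 16 h at 37 °C, LiveBLAzer B/G substrate is applied for 2 h at room temperature and fluorescence read.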

[14] = qHTS assay to identify small molecule agonists of the farnesoid-X-receptor (FXR) signaling pathway - cell viability counter screen (AID 743218); note: nearly all actives have a fitted effect of over 45% in size
How it was run: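 Quantitative HTS counter screen measuring ATP-based viability via CellTiter-Glo luminescence in HEK 293T cells carrying a UAS-driven beta-lactamase reporter, after 16 h compound exposure at 37 C.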

[15] = molecular target: Bile acid receptor (Homo sapiens) (UniProt Q96RI1); test: qHTS assay to identify small molecule agonists of the farnesoid-X-receptor (FXR) signaling pathway (AID 743220; active = well fitted activation curve with a large enough effect in the signal ratio in the repeat runs, not every such curve was filed as active; the % refers to the signal ratio)
How it was run: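 FXR-UAS-bla HEK 293T cells carrying a UAS-driven beta-lactamase reporter were plated for 5 h at 37C/5% CO2, then exposed to DMSO-dissolved Tox21 10K compounds for 16 h at 37C. A LiveBLAzer B/G FRET substrate was loaded for 2 h at room temperature before fluorescence reading.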

[16] = qHTS assay to identify small molecule antagonists of the farnesoid-X-receptor (FXR) signaling pathway - cell viability counter screen (AID 743221; active = well fitted cell-killing curve with a large enough effect in the repeat runs, not every such curve was filed as active; note: nearly all actives have a fitted effect of over 50% in size)
How it was run: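 Luminescence from CellTiter-Glo measures cytotoxicity in GeneBLAzer FXR-UAS-bla HEK 293T cells. Cells were exposed to compounds with 50 uM chenodeoxycholic acid (final) for 16 h at 37 C, in wells also used for the reporter readout.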

[17] = molecular target: Vitamin D3 receptor (Homo sapiens) (UniProt P11473); test: qHTS assay to identify small molecule agonists of the vitamin D receptor (VDR) signaling pathway (AID 743222; calls by dose curve)
How it was run: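 Tox21 cell reporter format: VDR-bla line, 16 h compound exposure in 5% CO2 at 37C, then fluorescence intensity after 2 h with LiveBLAzer B/G FRET substrate.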

[18] = qHTS assay for small molecule agonists of the antioxidant response element (ARE) signaling pathway (AID 743202; active = well fitted activation curve with a large enough effect in the signal ratio in the repeat runs, not every such curve was filed as active; the % refers to the signal ratio; note: potency is the fitted concentration of half-maximal effect)
How it was run: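 HepG2 ARE-bla reporter line, 2,000 cells/well; 5 h preincubation 37 C/5% CO2; compound (DMSO) 16 h 37 C; B/G FRET substrate 2 h RT; fluorescence intensity.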

[19] = molecular target: Vitamin D3 receptor (Homo sapiens) (UniProt P11473); test: qHTS assay to identify small molecule antagonists of the vitamin D receptor (VDR) signaling pathway (AID 743223; active = well fitted inhibition curve with a large enough effect in the signal ratio in the repeat runs, not every such curve was filed as active; the % refers to the signal ratio)
How it was run: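 Antagonist mode uses 1alpha,25-dihydroxyvitamin D3 at 3 nM final as stimulus. VDR-bla cells receive compounds in DMSO, incubate 16 h at 37C, then a beta-lactamase FRET substrate for 2 h at room temperature before fluorescence measurement.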

[20] = molecular target: Peroxisome proliferator-activated receptor gamma (Homo sapiens) (UniProt P37231); test: qHTS assay to identify small molecule antagonists of the peroxisome proliferator-activated receptor gamma (PPARg) signaling pathway (AID 743191; calls by dose curve; note: series mostly up to about 63 µM; nearly all actives have a fitted effect of over 30% in size)
How it was run: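 GeneBLAzer PPARg UAS-bla HEK293H cells, 5 h post-plating, exposed to compounds 17 h at 37C. LiveBLAzer B/G FRET substrate added for 1 h at room temperature; beta-lactamase reporter read by fluorescence intensity.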

Chain of Peroxisome proliferator-activated receptor delta (Homo sapiens) (Q03181 whole entry, looked up): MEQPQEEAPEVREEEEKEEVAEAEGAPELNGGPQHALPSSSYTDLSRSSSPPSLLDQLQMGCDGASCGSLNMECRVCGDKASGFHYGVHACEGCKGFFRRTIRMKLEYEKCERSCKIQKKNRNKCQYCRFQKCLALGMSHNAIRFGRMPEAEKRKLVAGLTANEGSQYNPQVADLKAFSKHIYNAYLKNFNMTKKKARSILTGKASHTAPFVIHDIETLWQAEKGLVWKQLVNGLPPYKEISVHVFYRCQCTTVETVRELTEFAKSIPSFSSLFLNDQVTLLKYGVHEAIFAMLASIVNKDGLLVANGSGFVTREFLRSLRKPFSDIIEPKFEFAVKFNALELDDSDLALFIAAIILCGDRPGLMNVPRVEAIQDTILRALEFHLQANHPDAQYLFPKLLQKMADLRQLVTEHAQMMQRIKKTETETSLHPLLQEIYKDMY
Chain of Aryl hydrocarbon receptor (Homo sapiens) (P35869 whole entry, looked up): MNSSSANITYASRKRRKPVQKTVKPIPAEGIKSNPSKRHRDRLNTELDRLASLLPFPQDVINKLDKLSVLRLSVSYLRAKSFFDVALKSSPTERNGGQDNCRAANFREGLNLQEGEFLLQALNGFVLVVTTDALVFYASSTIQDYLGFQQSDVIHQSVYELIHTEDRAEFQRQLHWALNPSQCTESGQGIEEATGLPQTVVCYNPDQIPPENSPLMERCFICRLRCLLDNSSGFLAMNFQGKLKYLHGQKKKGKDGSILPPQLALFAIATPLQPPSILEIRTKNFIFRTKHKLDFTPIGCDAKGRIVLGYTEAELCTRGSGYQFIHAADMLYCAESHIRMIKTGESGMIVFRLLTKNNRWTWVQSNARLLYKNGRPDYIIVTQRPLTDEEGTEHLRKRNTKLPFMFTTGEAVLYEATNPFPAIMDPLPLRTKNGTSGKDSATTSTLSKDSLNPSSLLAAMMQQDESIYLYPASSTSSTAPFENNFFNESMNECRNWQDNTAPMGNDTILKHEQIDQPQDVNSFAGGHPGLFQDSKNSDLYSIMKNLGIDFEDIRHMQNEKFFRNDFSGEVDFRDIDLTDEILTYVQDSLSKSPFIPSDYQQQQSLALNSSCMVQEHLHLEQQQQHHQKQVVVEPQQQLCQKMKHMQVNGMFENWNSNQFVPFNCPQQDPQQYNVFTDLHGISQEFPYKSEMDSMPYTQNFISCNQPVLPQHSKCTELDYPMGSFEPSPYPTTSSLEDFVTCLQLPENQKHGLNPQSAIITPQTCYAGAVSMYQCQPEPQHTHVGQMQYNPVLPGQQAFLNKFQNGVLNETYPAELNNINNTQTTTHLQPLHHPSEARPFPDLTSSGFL
Chain of Bile acid receptor (Homo sapiens) (Q96RI1 whole entry, looked up): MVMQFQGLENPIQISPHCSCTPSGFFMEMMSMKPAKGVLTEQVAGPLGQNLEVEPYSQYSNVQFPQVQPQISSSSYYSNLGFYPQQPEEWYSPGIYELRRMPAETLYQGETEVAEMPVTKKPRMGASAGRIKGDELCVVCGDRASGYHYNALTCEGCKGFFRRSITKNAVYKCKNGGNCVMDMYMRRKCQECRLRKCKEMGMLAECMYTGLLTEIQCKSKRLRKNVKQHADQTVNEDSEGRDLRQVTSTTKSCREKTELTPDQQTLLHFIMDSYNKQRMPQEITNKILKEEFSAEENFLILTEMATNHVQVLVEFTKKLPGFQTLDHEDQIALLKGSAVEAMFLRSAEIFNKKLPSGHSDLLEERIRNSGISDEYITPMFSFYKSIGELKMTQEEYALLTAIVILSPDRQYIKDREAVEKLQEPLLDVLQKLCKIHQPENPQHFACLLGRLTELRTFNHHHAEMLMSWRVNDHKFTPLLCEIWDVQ
Chain of Peroxisome proliferator-activated receptor gamma (Homo sapiens) (P37231 whole entry, looked up): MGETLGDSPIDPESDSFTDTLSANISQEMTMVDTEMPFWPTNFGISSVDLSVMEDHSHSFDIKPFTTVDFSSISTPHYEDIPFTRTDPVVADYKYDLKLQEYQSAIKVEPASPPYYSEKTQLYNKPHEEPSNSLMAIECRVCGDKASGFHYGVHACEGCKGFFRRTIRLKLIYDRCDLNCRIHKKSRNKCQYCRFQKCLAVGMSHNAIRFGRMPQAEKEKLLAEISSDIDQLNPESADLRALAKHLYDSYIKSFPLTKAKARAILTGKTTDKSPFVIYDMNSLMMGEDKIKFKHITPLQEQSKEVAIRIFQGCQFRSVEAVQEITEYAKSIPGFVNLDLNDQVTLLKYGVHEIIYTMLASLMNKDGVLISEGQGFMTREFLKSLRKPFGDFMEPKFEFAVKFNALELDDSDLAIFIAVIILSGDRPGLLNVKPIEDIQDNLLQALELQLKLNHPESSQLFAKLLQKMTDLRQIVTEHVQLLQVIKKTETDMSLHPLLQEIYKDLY
Chain of Vitamin D3 receptor (Homo sapiens) (P11473 whole entry, looked up): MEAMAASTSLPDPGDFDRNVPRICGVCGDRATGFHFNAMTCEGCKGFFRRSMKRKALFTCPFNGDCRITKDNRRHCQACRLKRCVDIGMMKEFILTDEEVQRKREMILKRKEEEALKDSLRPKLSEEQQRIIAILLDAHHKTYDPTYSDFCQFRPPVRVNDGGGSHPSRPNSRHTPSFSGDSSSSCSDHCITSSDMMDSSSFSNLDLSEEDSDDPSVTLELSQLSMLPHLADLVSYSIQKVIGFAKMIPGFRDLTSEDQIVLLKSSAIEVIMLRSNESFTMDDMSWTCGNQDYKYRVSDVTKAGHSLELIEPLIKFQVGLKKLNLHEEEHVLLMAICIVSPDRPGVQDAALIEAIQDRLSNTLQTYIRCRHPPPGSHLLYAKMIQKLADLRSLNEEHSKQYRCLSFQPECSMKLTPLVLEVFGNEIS

SMILES | Potency [1] | Potency [2] | Potency [3] | Potency [4] | Potency [5] | Potency [6] | Potency [7] | Potency [8] | Potency [9] | Potency [10] | Potency [11] | Potency [12] | Potency [13] | Potency [14] | Potency [15] | Potency [16] | Potency [17] | Potency [18] | outcome [19] | Potency [20]
CCOC(=O)C(F)(F)F | inactive | inactive | inactive | inactive | inactive | inactive | inactive | inactive | inactive | inactive | inactive | inactive | inactive | inactive | inactive | inactive | inactive |  |  | 
C[C@@H](c1ncncc1F)C(O)(Cn1cncn1)c1ccc(F)cc1F (stereo not given in full) | inactive | inactive | inactive | inactive | inactive | inactive | inactive | inactive | inactive | inactive | inactive | inactive | inactive | inactive |  | inactive |  |  |  | 
CC(C)C[C@H]1C(=O)N2CCC[C@H]2[C@]2(O)O[C@](NC(=O)[C@@H]3C=C4c5cccc6[nH]c(Br)c(c56)C[C@H]4N(C)C3)(C(C)C)C(=O)N12 | inactive | inactive | 26.6 µM (active) |  | inactive | inactive | inactive | inactive |  |  |  |  |  | inactive |  | inactive | inactive | 4.13 µM (active) | inactive | 
OCc1cc(C(O)CNCCCCCCOCCCCc2ccccc2)ccc1O (stereo not given) | 11.9 µM (active) and 9.44 µM (active) | 26.6 µM (active) and inactive | 26.6 µM (active) and 13.3 µM (active) |  | inactive |  | inactive | inactive | 26.6 µM (active) |  |  | inactive |  |  | inactive | inactive |  |  |  | inactive
C/C=C/C=C/CO | inactive | inactive | inactive | inactive |  | inactive | inactive | inactive |  | inactive | inactive | inactive | inactive | inactive | inactive | inactive | inactive |  | inactive | 
CN(Cc1ccc(C(C)(C)C)cc1)Cc1cccc2ccccc12 | inactive | inactive | inactive | inactive |  | inactive | inactive | inactive |  |  | 23.7 µM (active) | inactive |  |  | inactive |  | inactive | inactive | inactive | 
Cc1ncc(CO)c(C=O)c1O | inactive | inactive | inactive | inactive |  | inactive | inactive |  | inactive | inactive | inactive | inactive |  | inactive |  | inactive | inactive |  | inactive | 
CCCCCCCCCOS(=O)(=O)O | inactive | inactive | inactive | inactive |  | inactive | inactive | inactive | inactive |  | inactive | inactive |  | inactive |  |  | inactive |  |  | 
